Reference: PubChem BioAssay AID488930 (Broad Institute, 2010)
Potency and affinity values are given separately. Inconclusive results are not listed. A call without a number means that no potency is given here. Activity calls are given as the source filed them.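 The calls were made as follows: active = compounds whose fitted half-maximal concentration is at most ten times their top tested dose; inconclusive = flat curve with 30 to 70% inhibition, or poor fit; inactive = the rest.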

Assay: Candida growth reduction in fluconazole presence – CaCi-2 strain, Alamar Blue, dry powder, set 2, antifungal resistance reversal project, dose response (AID 488930)
Details: C. albicans CaCi-2 (fluconazole-resistant clinical isolate) + fluconazole, 48 h; series mostly up to 6 µM

Q: Which outcome does the source give for O=C(Nc1ccc(Cl)cc1)N1CCN(c2ccnc3cc(Cl)ccc23)CC1 here?
A: inactive

Q: With O=C(c1ccc(Cl)cc1)N1CCN(c2ncnc3ccccc23)CC1 as the molecule, how does the outcome read?
A: inactive

Q: With O=C(c1ccccc1Cl)N1CCN(c2ccnc3cc(Cl)ccc23)CC1 as the molecule, how does the outcome read?
A: inactive

Q: Which outcome does the source give for COCCC(=O)N1CCN(c2ccnc3cc(Cl)ccc23)CC1 here?
A: inactive

Q: For COc1ccc2c(N3CCN(C(=O)c4ccc(Cl)cc4)CC3)ccnc2c1, which outcome is on record?
A: inactive

Q: For O=C(c1ccc(Cl)cc1)N1CCCN(c2ccnc3cc(Cl)ccc23)CC1, which outcome is on record?
A: inactive

Q: With O=C(c1ccc(Cl)cc1)N1CCN(c2ccnc3ccccc23)CC1 as the molecule, how does the outcome read?
A: inactive

Q: Which outcome does the source give for O=C(c1ccc(Cl)cc1)N1CCN(c2ccncc2)CC1 here?
A: inactive

Q: For N#Cc1ccc(N2CCN(C(=O)c3ccc(Cl)cc3)CC2)nc1, which outcome is on record?
A: inactive

Q: For Cc1cc(N2CCN(C(=O)c3ccc(Cl)cc3)CC2)c2ccccc2n1, which outcome is on record?
A: inactive

Q: Which outcome does the source give for O=C(c1ccc(Cl)cc1)N1CCNCC1 here?
A: inactive

Q: With CCCC(=O)N1CCN(c2ccnc3cc(Cl)ccc23)CC1 as the molecule, how does the outcome read?
A: inactive

Q: With Clc1ccc2c(N3CCNCC3)ccnc2c1 as the molecule, how does the outcome read?
A: inactive

Q: Which outcome does the source give for COc1ccnc(N2CCN(C(=O)c3ccc(Cl)cc3)CC2)c1 here?
A: inactive

Q: With Cc1cc(N2CCN(C(=O)c3ccc(Cl)cc3)CC2)c2ccc(F)cc2n1 as the molecule, how does the outcome read?
A: inactive

Q: For O=C(c1ccc(Cl)cc1)N1CCN(c2cccnc2)CC1, which outcome is on record?
A: inactive

Q: With COc1cccc2c(N3CCN(C(=O)c4ccc(Cl)cc4)CC3)cc(C)nc12 as the molecule, how does the outcome read?
A: inactive

Q: For O=C(c1ccc(Cl)cc1)N1CCN(c2ncnc3nc[nH]c23)CC1, which outcome is on record?
A: inactive

Q: With O=C(O)Cn1nc(-c2ccccc2)c2ccccc21 as the molecule, how does the outcome read?
A: inactive
